Common to all, as to set-up: scale not given: direction of the effect not stated beside the values
Assay [1] concerns the target Protein translocase subunit SecA (Escherichia coli (strain K12)) (UniProt P10408). In words: Assay to Identify E. coli SecA ATPase Inhibitors. The assay is classed as functional. To be noted: 30 µM.
For assay [2], the target named is T1, Ubiquitin-activating enzyme e1, putative (Leishmania donovani (strain BPK282A1)) (UniProt E9BSI1).
T1 sequence (whole entry): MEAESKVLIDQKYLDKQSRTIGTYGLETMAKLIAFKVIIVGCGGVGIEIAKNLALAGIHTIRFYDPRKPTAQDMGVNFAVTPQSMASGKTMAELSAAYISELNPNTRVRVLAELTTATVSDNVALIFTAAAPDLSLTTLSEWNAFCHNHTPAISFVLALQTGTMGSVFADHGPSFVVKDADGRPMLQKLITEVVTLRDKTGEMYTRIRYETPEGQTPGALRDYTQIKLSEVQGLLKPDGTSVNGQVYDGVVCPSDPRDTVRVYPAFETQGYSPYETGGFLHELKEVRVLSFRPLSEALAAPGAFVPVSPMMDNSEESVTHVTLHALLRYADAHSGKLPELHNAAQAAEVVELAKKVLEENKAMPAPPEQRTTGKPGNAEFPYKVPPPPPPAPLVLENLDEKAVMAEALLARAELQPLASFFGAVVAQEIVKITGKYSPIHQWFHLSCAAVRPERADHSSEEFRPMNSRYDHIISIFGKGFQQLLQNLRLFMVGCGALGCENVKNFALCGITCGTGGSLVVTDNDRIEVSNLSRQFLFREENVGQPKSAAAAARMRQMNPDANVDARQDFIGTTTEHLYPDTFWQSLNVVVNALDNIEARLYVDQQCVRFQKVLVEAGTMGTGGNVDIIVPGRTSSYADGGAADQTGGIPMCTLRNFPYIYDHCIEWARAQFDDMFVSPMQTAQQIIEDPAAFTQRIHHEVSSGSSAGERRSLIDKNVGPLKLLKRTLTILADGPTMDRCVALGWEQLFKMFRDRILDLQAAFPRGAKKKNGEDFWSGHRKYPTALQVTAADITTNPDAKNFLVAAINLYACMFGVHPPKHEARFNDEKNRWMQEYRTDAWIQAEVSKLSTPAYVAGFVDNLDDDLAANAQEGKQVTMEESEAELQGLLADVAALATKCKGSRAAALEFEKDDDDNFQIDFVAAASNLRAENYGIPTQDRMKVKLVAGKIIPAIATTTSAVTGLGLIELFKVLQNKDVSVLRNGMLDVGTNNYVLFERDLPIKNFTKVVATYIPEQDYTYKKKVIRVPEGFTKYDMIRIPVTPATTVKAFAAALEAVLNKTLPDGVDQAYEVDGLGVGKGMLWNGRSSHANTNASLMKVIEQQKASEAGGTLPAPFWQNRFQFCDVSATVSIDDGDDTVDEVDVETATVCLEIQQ
In words: Leishmania donovani Ubiquitin Activating Enzyme (LdE1). The format is functional. Conditions: 30 µM.

In assay [3] the target is Sialic acid-binding Ig-like lectin 9 (Homo sapiens) (UniProt Q9Y336). The experiment in a line: Hs-Siglec9 ALPHAscreen SOP 20170721. To be noted: 10 µM.
Chain of Sialic acid-binding Ig-like lectin 9 (Homo sapiens) (Q9Y336 whole entry): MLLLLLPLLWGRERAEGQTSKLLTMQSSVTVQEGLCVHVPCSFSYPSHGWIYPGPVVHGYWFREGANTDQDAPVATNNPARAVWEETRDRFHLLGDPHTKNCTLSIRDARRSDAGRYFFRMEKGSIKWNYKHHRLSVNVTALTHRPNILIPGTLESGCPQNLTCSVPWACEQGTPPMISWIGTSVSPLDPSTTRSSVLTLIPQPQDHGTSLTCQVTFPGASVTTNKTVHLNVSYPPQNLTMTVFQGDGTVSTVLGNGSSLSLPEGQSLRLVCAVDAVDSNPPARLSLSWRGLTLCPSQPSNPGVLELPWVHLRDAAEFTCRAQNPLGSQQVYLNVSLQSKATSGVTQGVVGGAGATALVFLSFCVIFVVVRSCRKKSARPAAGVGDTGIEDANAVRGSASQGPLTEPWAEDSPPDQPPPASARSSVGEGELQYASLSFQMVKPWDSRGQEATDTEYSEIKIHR
Another assay deals with Trypanosoma cruzi. In words: Trypanosoma cruzi phosphomannomutase and mannose-1-phosphate guanylyltransferase assay. Conditions: 10 µM. The format is functional.
The target of assay [4] is T2, Arginase-2, mitochondrial (Homo sapiens) (UniProt P78540).
T2 sequence (whole entry): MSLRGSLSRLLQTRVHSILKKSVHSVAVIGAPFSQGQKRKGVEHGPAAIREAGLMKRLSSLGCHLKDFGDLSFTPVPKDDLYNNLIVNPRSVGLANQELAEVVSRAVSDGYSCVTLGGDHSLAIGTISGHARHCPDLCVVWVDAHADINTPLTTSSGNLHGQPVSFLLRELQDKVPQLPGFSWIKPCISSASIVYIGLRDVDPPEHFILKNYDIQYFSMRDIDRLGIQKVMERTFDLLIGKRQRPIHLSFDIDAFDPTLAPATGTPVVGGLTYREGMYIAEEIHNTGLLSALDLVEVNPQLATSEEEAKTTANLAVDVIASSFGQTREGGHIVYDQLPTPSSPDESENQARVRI
In words: in vitro enzyme assay to detect the production of urea directly proportional to the activity of Arginase II. Note: in the data most compounds retested in dose-response had high values. The assay is classed as functional. Conditions: 33.3 µM.

For assay [5], the target named is T3, Proteasome subunit beta (Trypanosoma cruzi) (UniProt O96673).
T3 sequence (whole entry): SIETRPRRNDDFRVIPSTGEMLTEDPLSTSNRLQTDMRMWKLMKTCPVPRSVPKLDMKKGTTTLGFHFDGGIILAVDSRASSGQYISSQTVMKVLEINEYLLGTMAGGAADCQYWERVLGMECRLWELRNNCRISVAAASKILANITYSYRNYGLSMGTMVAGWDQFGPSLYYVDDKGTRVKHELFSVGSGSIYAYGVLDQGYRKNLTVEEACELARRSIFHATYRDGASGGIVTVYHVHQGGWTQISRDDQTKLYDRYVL
The experiment in a line: Trypanosoma cruzi proteasome chymotrypsin-like activity (TcProtChymo) assay. Note: in the data most compounds retested in dose-response had high values. The assay is classed as functional. To be noted: 9.37 µM.

The species entered for the next assay is Homo sapiens. The experiment in a line: To identify inhibition of the IFN signalling (Jak-Stat) pathway via expression of an eGFP reporter gene under the control of an IFN-stimulated response element (ISRE) containing MxA promoter. The assay is classed as functional. Conditions: 30 µM.
The target of assay [6] is T4, Tyrosyl-tRNA synthetase, putative (Trypanosoma cruzi (strain CL Brener)) (UniProt Q4DSP6).
T4 sequence (whole entry): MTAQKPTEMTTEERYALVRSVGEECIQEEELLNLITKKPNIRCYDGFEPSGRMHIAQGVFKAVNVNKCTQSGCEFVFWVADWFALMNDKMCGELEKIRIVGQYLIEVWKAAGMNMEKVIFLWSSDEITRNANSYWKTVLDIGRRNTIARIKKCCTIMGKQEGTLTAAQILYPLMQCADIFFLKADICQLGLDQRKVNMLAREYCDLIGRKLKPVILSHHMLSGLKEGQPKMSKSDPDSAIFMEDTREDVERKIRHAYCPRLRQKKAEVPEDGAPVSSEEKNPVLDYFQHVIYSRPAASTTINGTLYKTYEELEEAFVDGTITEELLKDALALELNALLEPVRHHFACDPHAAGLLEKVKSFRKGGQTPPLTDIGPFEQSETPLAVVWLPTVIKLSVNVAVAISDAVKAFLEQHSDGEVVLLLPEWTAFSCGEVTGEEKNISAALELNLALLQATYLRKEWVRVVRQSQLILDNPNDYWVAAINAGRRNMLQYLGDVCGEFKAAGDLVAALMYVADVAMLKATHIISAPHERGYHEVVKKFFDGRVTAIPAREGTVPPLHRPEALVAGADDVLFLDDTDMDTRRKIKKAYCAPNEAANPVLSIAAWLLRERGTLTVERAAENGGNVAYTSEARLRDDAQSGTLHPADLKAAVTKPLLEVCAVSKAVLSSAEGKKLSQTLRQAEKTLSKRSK
The experiment in a line: Trypanosoma cruzi tyrosyl tRNA synthetase (TcYRS) _High Tyrosine SOP. Note: in the data most compounds retested in dose-response had high values. The assay is classed as functional. Conditions: 30 µM.

Assay [7] deals with T4, Tyrosyl-tRNA synthetase, putative (Trypanosoma cruzi (strain CL Brener)). In words: Trypanosoma cruzi tyrosyl tRNA synthetase (TcYRS) SOP. The assay is classed as functional. To be noted: 30 µM.
The target in assay [8] is Chromo domain-containing protein 1 (Saccharomyces cerevisiae (strain ATCC 204508 / S288c) (Baker's yeast)) (UniProt P32657). In words: ScCHD-1 Enzyme Inhibition Assay. Note: in the data most compounds retested in dose-response had high values. The assay is classed as functional. Conditions: 30 µM.
Chain of Chromo domain-containing protein 1 (Saccharomyces cerevisiae (strain ATCC 204508 / S288c) (Baker's yeast)) (P32657 whole entry, the tested form may be a part): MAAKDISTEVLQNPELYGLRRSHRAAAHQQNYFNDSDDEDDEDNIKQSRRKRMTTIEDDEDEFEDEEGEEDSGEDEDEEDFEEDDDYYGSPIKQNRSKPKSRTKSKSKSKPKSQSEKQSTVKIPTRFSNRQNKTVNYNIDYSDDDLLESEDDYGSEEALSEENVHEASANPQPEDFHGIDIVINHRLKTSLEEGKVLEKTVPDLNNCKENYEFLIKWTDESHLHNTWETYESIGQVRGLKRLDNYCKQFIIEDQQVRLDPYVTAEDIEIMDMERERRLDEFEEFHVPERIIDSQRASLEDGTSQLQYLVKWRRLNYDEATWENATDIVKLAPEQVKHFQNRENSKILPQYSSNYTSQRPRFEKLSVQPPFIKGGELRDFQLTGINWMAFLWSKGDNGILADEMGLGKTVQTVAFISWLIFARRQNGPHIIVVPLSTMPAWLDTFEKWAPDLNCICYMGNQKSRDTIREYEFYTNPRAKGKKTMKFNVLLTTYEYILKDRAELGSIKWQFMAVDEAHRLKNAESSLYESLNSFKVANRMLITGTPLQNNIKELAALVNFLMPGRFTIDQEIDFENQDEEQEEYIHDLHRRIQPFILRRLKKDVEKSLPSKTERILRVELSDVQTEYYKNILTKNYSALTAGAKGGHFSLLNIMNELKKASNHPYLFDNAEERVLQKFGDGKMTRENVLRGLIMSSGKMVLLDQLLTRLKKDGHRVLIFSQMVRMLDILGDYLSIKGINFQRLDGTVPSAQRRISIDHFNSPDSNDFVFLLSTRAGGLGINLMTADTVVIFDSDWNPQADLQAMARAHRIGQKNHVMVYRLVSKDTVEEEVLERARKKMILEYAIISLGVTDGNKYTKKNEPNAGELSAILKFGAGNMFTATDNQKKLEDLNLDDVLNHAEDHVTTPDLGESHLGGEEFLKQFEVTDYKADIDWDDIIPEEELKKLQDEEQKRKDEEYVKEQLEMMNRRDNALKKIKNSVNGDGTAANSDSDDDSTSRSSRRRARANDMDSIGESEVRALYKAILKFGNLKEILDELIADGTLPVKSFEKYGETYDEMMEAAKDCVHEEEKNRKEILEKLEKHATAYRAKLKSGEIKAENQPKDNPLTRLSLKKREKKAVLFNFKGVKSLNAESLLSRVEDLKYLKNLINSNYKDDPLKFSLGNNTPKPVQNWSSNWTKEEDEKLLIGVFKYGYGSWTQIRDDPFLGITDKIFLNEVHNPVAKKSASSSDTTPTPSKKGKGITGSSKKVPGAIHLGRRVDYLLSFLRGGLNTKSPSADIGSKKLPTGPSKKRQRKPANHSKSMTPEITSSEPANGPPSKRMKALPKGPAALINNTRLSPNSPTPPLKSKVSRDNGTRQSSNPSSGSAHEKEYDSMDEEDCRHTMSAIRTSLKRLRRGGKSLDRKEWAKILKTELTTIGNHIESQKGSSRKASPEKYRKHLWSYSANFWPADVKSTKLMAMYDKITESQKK

For some assays here: Results with a measured potency or affinity are listed apart.

Chain of Protein translocase subunit SecA (Escherichia coli (strain K12)) (P10408 whole entry): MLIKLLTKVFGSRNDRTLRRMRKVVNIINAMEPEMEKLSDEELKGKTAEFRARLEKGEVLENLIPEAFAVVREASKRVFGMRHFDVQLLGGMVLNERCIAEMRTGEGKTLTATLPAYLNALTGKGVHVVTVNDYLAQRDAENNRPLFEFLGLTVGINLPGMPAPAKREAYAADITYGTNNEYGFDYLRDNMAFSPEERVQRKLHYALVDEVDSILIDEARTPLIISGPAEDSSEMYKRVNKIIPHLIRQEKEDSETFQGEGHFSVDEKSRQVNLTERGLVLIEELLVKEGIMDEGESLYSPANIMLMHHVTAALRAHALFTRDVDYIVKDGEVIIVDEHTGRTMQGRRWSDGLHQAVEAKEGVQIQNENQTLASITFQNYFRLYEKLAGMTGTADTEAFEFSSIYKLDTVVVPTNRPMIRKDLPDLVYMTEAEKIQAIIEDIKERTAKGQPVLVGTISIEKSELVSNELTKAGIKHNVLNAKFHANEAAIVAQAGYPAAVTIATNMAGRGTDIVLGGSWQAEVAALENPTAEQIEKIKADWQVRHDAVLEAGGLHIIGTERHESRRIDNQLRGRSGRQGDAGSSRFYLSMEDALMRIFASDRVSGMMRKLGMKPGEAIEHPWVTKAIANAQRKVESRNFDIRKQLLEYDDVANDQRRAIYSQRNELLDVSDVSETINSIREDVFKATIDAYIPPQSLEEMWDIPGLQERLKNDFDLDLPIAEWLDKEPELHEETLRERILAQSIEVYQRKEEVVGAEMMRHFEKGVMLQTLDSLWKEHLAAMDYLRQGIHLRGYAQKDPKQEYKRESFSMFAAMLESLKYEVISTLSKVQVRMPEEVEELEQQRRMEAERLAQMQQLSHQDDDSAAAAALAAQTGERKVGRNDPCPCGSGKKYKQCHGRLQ

For the compound `COC[C@@]12CC[C@@H](N3CCOCC3)C[C@H]1CCN(c1ncccc1Cl)C2`, the Percent Effect was -6.53% in assay [1]; 13.5% in [2]; 12.5% in assay [3]; 4.56% in the assay on Trypanosoma cruzi; 10.8% in [4]; 7.02% in assay [5]. Further, the Percent Effect is 2.53% in the assay listed under Homo sapiens, 5.85% in [6], 19.5% in [7] and -2.53% in [8].

In the case of `Cc1ccc(-c2nc(CCNC(=O)CCN3CCOC3=O)co2)cc1`, the Percent Effect in assay [1] was -3.11%; in [2], 5.33%; in assay [3], 5.5%; in the assay with Trypanosoma cruzi, -0.602%; in [4] it was 8.87%; in assay [5] it was 7.72%. The Percent Effect is 33.2% in the assay listed under Homo sapiens, 6.84% in assay [6], 5.13% in assay [7] and -8.83% in assay [8].

Turning to `CN(C)c1cc(C(=O)N2CCCC(n3cccn3)C2)ccn1` (stereo not given), the Percent Effect is -2.71% in assay [1]; 5.13% in assay [2]; 3.76% in assay [3]; 1.97% in the assay with Trypanosoma cruzi; 3.69% in assay [4]; 2.47% in [5]. For the same compound, the Percent Effect in the assay filed under Homo sapiens was 18.3%; in assay [6], -4.31%; in assay [7], 18.1%; in assay [8], -3.29%.

For the compound `CCN1CCn2nc(CCC(=O)N3CCCC3)cc2C1`, the Percent Effect in assay [1] was -6.01%; in [2], 2.7%; in assay [3], 0.796%; with Trypanosoma cruzi it was -3.98%; in assay [4] it was 0.35%; in assay [5], 19%. In addition, the Percent Effect in the assay listed under Homo sapiens was 8.04%; in [6], 5.85%; in assay [7], 14.6%; in assay [8], -5.3%.

In the case of `CC(C)(C)c1nnc(CN2CCOC(Cn3cncn3)C2)o1` (stereo not given), the Percent Effect is -3.4% in assay [1]; 17.9% in assay [2]; 1.77% in assay [3]; 9.67% in the assay on Trypanosoma cruzi; -6.56% in [4]; 4.18% in [5]. Further, the Percent Effect is 8.6% in the assay filed under Homo sapiens, 4.31% in [6], 18.1% in [7] and -4.15% in [8].

Consider `O=C(Cc1csc(-c2nnc[nH]2)n1)N1CCCC1Cn1cccn1` (stereo not given), for which the Percent Effect was -1.04% in [1]; 8% in [2]; 5.84% in assay [3]; -0.402% with Trypanosoma cruzi; -3.1% in assay [4]; 8.74% in [5]. Further, the Percent Effect in the assay listed under Homo sapiens was -1.78%; in assay [6], 2.63%; in [7], 5.13%; in assay [8], -9.48%.

Turning to `CC(C(=O)N1CCCC1)N1CCC(c2nccn2CC2CCC2)CC1` (stereo not given), the Percent Effect in assay [1] is -7.94%; in assay [2], 0%; in assay [3] it was -0.943%; in the assay with Trypanosoma cruzi, -1.07%; in [4], 0.35%; in assay [5], 1.71%. The Percent Effect in the assay filed under Homo sapiens is 1.41%; in assay [6] it was 9.04%; in assay [7], 12.2%; in [8] it was 2.51%.

For `COc1ccc(CN(C)CC(=O)NC2(C)CCS(=O)(=O)C2)cc1F` (stereo not given), the Percent Effect in assay [1] was 0.854%; in [2], 0%; in [3], 4.26%; with Trypanosoma cruzi, -5.42%; in assay [4] it was 4.88%; in [5] it was 2.8%. For the same compound, the Percent Effect is 17.4% in the assay filed under Homo sapiens, -0.526% in assay [6], 0% in assay [7] and -1.6% in assay [8].

As to `Cc1ncc2c(n1)CCN(Cc1nc3ccccc3o1)C2`, the Percent Effect in assay [1] is -4.63%; in assay [2], 16%; in assay [3], -1.93%; in the assay with Trypanosoma cruzi, 0.201%; in assay [4], -6.21%; in assay [5], 16%. In addition, the Percent Effect is -5.07% in the assay filed under Homo sapiens, 7.89% in assay [6], 25.6% in assay [7] and -11% in assay [8].

For the compound `O=S(=O)(CCCN1CCCC1Cn1cncn1)c1ccccc1` (stereo not given), the Percent Effect in [1] is 1.87%; in [2], 26%; in assay [3] it was -0.0999%; in the assay with Trypanosoma cruzi, 1.49%; in [4], -4.71%; in assay [5], 17.4%. Also, the Percent Effect was 2.97% in the assay filed under Homo sapiens, 9.8% in assay [6], 21.2% in assay [7] and -10.1% in [8].

Regarding `CCC(=O)N(C)CC(=O)Nc1ccc(Br)cn1`, the Percent Effect was -6.29% in assay [1]; 2.67% in [2]; 0.577% in assay [3]; -4.22% in the assay on Trypanosoma cruzi; 1.77% in [4]; 6.87% in assay [5]. Also, the Percent Effect in the assay listed under Homo sapiens is 8.04%; in assay [6], -0.526%; in assay [7] it was 2.56%; in [8], -5.17%.

The record behind these values is ChEMBL document CHEMBL3988442, “University of Dundee, Small-Polar-MMV Screening Library” (2021).
